The values that follow come from PubChem BioAssay AID1209 (Sanford-Burnham Center for Chemical Genomics, 2008).

SMILES strings stand for the structures. Among all 190,000 compounds or so, about 810 (0.43%) were called active. The entries come from a sample that favours actives as a whole. Values without a mark were called inactive. Rule as the data show it: active = inhibition above about 50%; inactive = the rest.

For this assay, the target named is Mannose-6-phosphate isomerase (Homo sapiens) (UniProt P34949). The assay is described as follows: MPI enzyme activity inhibition – biochemical, fluorescence intensity, coupled assay, primary screen (AID 1209).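 Also: plate controls were DMSO vehicle for no effect and wells lacking substrate for full effect.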 As to conditions: purified PMI enzyme, at 20 µM, stronger effect = higher value.
Chain of Mannose-6-phosphate isomerase (Homo sapiens) (P34949 whole entry, looked up): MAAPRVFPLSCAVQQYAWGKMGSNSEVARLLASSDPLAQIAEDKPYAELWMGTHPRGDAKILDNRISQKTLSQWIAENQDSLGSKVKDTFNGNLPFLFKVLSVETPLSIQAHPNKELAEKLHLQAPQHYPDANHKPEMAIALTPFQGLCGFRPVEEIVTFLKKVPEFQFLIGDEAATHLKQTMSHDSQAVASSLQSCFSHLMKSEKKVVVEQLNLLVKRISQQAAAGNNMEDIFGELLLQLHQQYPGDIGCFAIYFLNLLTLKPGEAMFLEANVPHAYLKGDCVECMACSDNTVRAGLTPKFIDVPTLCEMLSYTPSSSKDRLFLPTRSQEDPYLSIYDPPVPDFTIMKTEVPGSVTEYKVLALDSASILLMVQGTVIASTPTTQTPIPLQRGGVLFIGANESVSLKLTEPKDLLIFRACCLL
As to `Cc1ccc(S(=O)(=O)N2CCCC2C(=O)Nc2nccs2)cc1` (stereo not drawn), the inhibition (as a rule, the relative decrease from the control value, in per cent) was -9.8%.

For `COc1ccc(/C=C(\C#N)C(=O)OCC(=O)NCc2ccccc2)cc1`, the inhibition is 0.9%. `NC(=O)c1ccsc1NC(=O)CSc1nnc(Nc2ccccc2)s1`: the inhibition was 0.1%. As to `COC(=O)C1=C(NC(=O)c2ccc(C)c(C)c2)CCS1`, the inhibition is 3.8%.

As to `CCOC(=O)c1sc(=S)n(-c2ccc(F)c(F)c2)c1N`, the inhibition was 27%. Take `Cc1ccc(NC(=S)Nc2ccc3nc(-c4ccccn4)c(-c4ccccn4)nc3c2)cc1C`: the inhibition is 76.2% (active). For `O=C(COc1cccc2cccnc12)Nc1ccccc1`, the inhibition is -7.8%. As to `CCOC(=O)C1C(=O)NC(SCC(=O)OC)=C(C#N)C1c1ccccc1OCC` (stereo not drawn), the inhibition was 14.3%.

As to `COc1ccc(NC(=O)CSc2nc3sc(C)c(C)c3c(=O)n2Cc2ccco2)cc1`, the inhibition was 7.7%.

For the molecule `COc1ccc(N2CCC(CNC(=S)Nc3cccc(C)c3)C2)cc1` (stereo not drawn), the inhibition was 44.7%. In the case of `OC(COCC1COc2ccccc2O1)CN1CCN(c2ccccc2)CC1` (stereo not drawn) it was 1.8%; in that of `COc1ccc(OC)c([C@@H]2OCCC=C[C@H]2C)c1`, -2.1%. Consider `CCSc1nnc(NC(=O)CC)s1`, for which the inhibition is 0%. For `Cc1occc1C(=O)NNC(=O)C1CCCCC1`, the inhibition was 20.4%. As to `CCN(CC)S(=O)(=O)c1ccc(N2CCCC2)c(NS(=O)(=O)c2ccc(OC)cc2)c1`, the inhibition was -1.6%.

In the case of `CCN(C(=O)COC(=O)c1cc(-c2ccccc2)nc2c1c(C)nn2-c1ccccc1)C1CCS(=O)(=O)C1` (stereo not drawn), the inhibition is 14.7%. With `CCCN(C(=O)c1cn(CC)c2nc(C)ccc2c1=O)c1c(N)n(Cc2ccccc2)c(=O)[nH]c1=O`, the inhibition was 11.3%. To `CCn1c(C)nc2cc(C(=O)N/N=C/c3ccccc3C)ccc21` belongs -4.6%. Take `COC(=O)CCCNc1ncccc1[N+](=O)[O-]`: the inhibition was -0.5%.

As for `CC(=O)Nc1cc2nn(-c3ccccc3)nc2cc1Cl`, the inhibition was 0.2%. Regarding `COc1ccc(C(=O)CCC(C)(C)[N+](=O)[O-])cc1`, the inhibition was -6.3%. Turning to `CCSc1nnc(N)s1`, the inhibition is -0.6%. Regarding `Cc1ccc(-n2nc3ccc(N)cc3n2)cc1`, the inhibition was 38.7%. As to `C=CCSc1nnc(C)n1-c1ccc(Cl)cc1`, the inhibition is 21.9%. For `Cc1nc2ccc(Nc3nc4cc(S(=O)(=O)N5CCOCC5)ccc4o3)cc2s1`, the inhibition was 64.5% (active). In the case of `O=c1cc(O)c2sc(Nc3cccc(C(F)(F)F)c3)nc2[nH]1`, the inhibition is 52.4% (active). As for `COc1ccc2c(=O)c(-c3ccccc3)coc2c1`, the inhibition is 52.5% (active). As to `Cc1cc(NC(=O)CSc2nnc(NC(=O)C3CC(=O)N(c4ccccc4)C3)s2)no1` (stereo not drawn), the inhibition was -9.8%. In the case of `COc1ccc(N(CC(=O)N/N=C/c2ccc(-c3ccc([N+](=O)[O-])cc3)o2)S(=O)(=O)c2ccc(C)cc2)cc1` it was -2.3%. Take `Cc1cc(C)c2nc3s/c(=C/c4ccc5c(c4)n(C)c(=O)n5C)c(=O)n3c2c1`: the inhibition was 37.9%. For the molecule `CCc1sc(C(=O)Nc2ccsc2C(=O)OC)cc1Br`, the inhibition is -4.6%.

As for `CCOC(=O)c1c(C2COc3ccccc3O2)csc1NC(=O)c1ccccc1` (stereo not drawn), the inhibition is 15.6%. As for `FC(F)(F)c1cccc(OCCOCCn2cncn2)c1`, the inhibition was 3.9%. With `CC(C)C[C@H](NS(=O)(=O)c1ccc(Br)cc1)C(=O)O`, the inhibition is 5.2%. Turning to `Cc1cccc(CSc2nc(N)c(C#N)c(-c3cccs3)c2C#N)c1`, the inhibition is 6.6%. As for `COC(=O)c1ccc(C(=O)OC)c(-n2c(=O)c3ccccc3c3ccccc3c2=O)c1`, the inhibition was 80.2% (active).

Consider `CC1CCCC/C1=N\NC(=S)Nc1ccccc1` (stereo not drawn), for which the inhibition was -33.2%.

As to `COc1ccc(N2CCC(CNC(=O)Nc3ccc(Cl)cc3)C2)cc1` (stereo not drawn), the inhibition is 37%.

Consider `COc1ccccc1NC(C)C(=O)Nc1ccc(C(C)=O)cc1` (stereo not drawn), for which the inhibition is 19.5%. On to `Cc1cc2cc(C)c3nnc(SCC(=O)N4CCCc5ccccc54)n3c2cc1C`, for which the inhibition was 12.3%. Turning to `COc1cc(/C=C2\SC(c3ccc(C)cc3)=NC2=O)cc(OC)c1O`, the inhibition is 26.7%.

Regarding `COc1ccc(C(=O)NCc2ccccc2)cc1Br`, the inhibition is 1.4%.

In the case of `CCOC(=O)C1CCN(CC(O)COCc2cccs2)CC1` (stereo not drawn), the inhibition was -1.6%. On to `C=CCn1c(SCC)nc2sc3c(c2c1=O)CCc1ccccc1-3`, for which the inhibition is 7.8%. To `COc1ccc(N=C2C(=O)Nc3ccccc32)cc1` belongs 12.5%; to `COc1cc(C2CC(=O)N3CN(Cc4ccco4)CSC3=C2C#N)ccc1OCc1ccccc1` (stereo not drawn), 50% (active); to `O=C(CSc1n[nH]c(-c2ccncc2)n1)NC1CCS(=O)(=O)C1` (stereo not drawn), 77.1% (active). On to `O=C(CN1C(=O)c2ccccc2S1(=O)=O)Nc1ccc(S(=O)(=O)N2CCCCCC2)cc1`, for which the inhibition is 18.7%. Take `COc1ccc(N2CCC(CNS(=O)(=O)c3cccc(C(F)(F)F)c3)C2)cc1` (stereo not drawn): the inhibition was 65.5% (active). To `O=[N+]([O-])c1nn(-c2ccc3c(c2)OCCO3)n(O)c1=NC1CCCCC1` belongs 6%. As for `CC(=O)N1CCc2c(sc(NC(=O)c3ccc([N+](=O)[O-])o3)c2C#N)C1`, the inhibition is 59% (active). Turning to `Cc1cc(C)c(S(=O)(=O)/N=C2/C=C(SCC(=O)O)C(=O)c3ccccc32)cc1C`, the inhibition was -23.3%. To `CCOC(=O)C1CCCN(C(=O)c2ccc(Cl)c(S(=O)(=O)N3CCCCCC3)c2)C1` (stereo not drawn) belongs -22.1%; to `Cc1c(N=c2scc(-c3ccccc3)n2C)c(=O)n(-c2ccccc2)n1C`, -16.2%; to `O=C(NC1CCCCCCC1)c1ccc2c(c1)N(Cc1ccc(F)cc1)C(=O)CS2=O` (stereo not drawn), 0.6%. `O=C(Cc1ccccc1)NCc1ccccn1`: the inhibition is -4.7%. In the case of `CCOC(=O)c1sc(=S)n(-c2cc(OC)ccc2OC)c1N` it was 65.3% (active); in that of `FC(F)(F)c1cccc(NC(=S)N2CCN(c3ccccn3)CC2)c1`, -17%; in that of `Cc1cc(C)c(S(=O)(=O)Nc2ccc3[nH]c(=O)[nH]c3c2)c(C)c1`, 4.4%. In the case of `CCOC(=O)C1CCN(C(=O)c2c(-c3c(Cl)cccc3Cl)noc2C)CC1` it was 9.4%; in that of `Cc1cc2n(n1)SC(Nc1cccc3ccccc13)N2` (stereo not drawn), 56.1% (active).

With `CC1(C)CC(=O)c2c(oc3cc(O)c(O)cc23)C1`, the inhibition was 47.6%. `CCc1ccc(C(=O)CSc2ncn[nH]2)cc1`: the inhibition is 42.1%. To `COc1ccc2c(c1)c(=O)c(C(=O)c1ccc(C)cc1)cn2CC(=O)Nc1ccc(F)cc1` belongs 3.6%. To `O=C(Nc1cccc(S(=O)(=O)Nc2ccccc2F)c1)c1ccc2ccccc2n1` belongs 70.4% (active).

Turning to `Cc1ccc(S(=O)(=O)N(C)C)cc1NC(=S)Nc1ccc2cn[nH]c2c1`, the inhibition is 55.4% (active). For the molecule `COc1ccc2c(c1)-c1nc(/N=C/c3ccc(O)cc3)sc1CC2`, the inhibition was 80.2% (active). In the case of `CCOC(=O)COn1c(=O)c(C)[n+]([O-])c2ccccc21` it was 4.8%.
